{"source": "PubChem BioAssay (NCI)", "note": "Values joined by “and” are separate entries in the source; they are usually repeats but may differ in a detail not shown here. Equal entries are not always repeated. The panel holds about 83,000 compounds, 20% with a hit somewhere; the sample as a whole holds those more often.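 Values shown are percent growth following 48 h exposure of cells in 96-well plates to a single concentration of compound; below 10 was considered active.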 Active and inactive are the calls of the source. Starred links: 1 amine or outer side, 2 acyl side, 3 side chain; linkers in the order of their positions; H or OH if unused. Positions of bridges follow the written chain, without caps; N, C: chain ends. Non-standard residues stand in square brackets, D forms with d. Residues, ends and D or L forms follow the SMILES beside them. Chains are numbered I, II in the order given. Actinocin(9to1) = Cc1c2oc3c(C)ccc(C(=O)[*:1])c3nc-2c(C(=O)[*:2])c(N)c1=O; aThr = C[C@H](O)[C@H](N)C(=O)O; NMeV = CN[C@H](C(=O)O)C(C)C; Sar = CNCC(=O)O", "data": [{"test_system": "MCF7 breast", "test": "NCI-60 one-dose screen, 48 h (100 = growth as untreated, 0 = no growth, -100 = all killed)", "details": "10 µM", "values": [{"smiles": "CCCCCCCCCCCCCCCCCN", "growth": "100% (inactive)"}, {"smiles": "BrC/C=C/C[P+](c1ccccc1)(c1ccccc1)c1ccccc1", "growth": "20.3% (inactive)"}, {"smiles": "O=c1[nH]cc(F)c(=O)[nH]1", "growth": "29.6% (inactive) and 18.3% (inactive)"}, {"smiles": "CSc1ccc2c(c1)C(N1CCN(C)CC1)Cc1ccccc1S2", "note": "(stereo not given)", "growth": "20.9% (inactive)"}, {"smiles": "S=c1[nH]nc(Cc2ccccc2)c(=S)[nH]1", "growth": "96.5% (inactive)"}, {"smiles": "COc1cc(C(C)(C)C)cc(OC)c1C(O)(c1c(OC)cc(C(C)(C)C)cc1OC)c1c(OC)cc(C(C)(C)C)cc1OC", "growth": "-88.6% (active)"}, {"smiles": "Cc1c2oc3c(C)ccc(C(=O)N[C@@H]4C(=O)N[C@H](C(C)C)C(=O)N5CCC[C@H]5C(=O)N(C)CC(=O)N(C)[C@@H](C(C)C)C(=O)O[C@H]4C)c3nc-2c(C(=O)N[C@@H]2C(=O)N[C@H](C(C)C)C(=O)N3CCC[C@H]3C(=O)N(C)CC(=O)N(C)[C@@H](C(C)C)C(=O)O[C@H]2C)c(N)c1=O", "note": "(I: [aThr][dV]P[Sar][NMeV] / II: [aThr][dV]P[Sar][NMeV]; ester I:1-I:C, II:1-II:C; linker I:N-II:N via Actinocin(9to1))", "growth": "-15.3% (active)"}, {"smiles": "CN(C)CCC(=O)c1c[nH]c2ccccc12", "growth": "93.2% (inactive)"}, {"smiles": "Cc1cc(NCCCN(C)C)c2ccc3c(ccc4c(NCCCN(C)C)cc(C)nc43)c2n1", "growth": "-89% (active)"}, {"smiles": "CN1CCN(c2ccc3nc(-c4ccc5nc(-c6ccc(O)cc6)[nH]c5c4)[nH]c3c2)CC1", "growth": "34.5% (inactive)"}, {"smiles": "Nc1ccc2cc(Br)c3ccccc3c2c1", "growth": "35.1% (inactive)"}, {"smiles": "O=C(/C(=C/c1ccccc1)CBr)c1ccccc1", "growth": "42.9% (inactive)"}, {"smiles": "N#C/C(=C1C=C/C(=N\\O)C(Cl)=C\\1)c1ccccc1", "growth": "14.8% (inactive)"}, {"smiles": "Cc1cnc(/C=N\\NC(N)=S)c2cccc(N)c12", "growth": "9.29% (active)"}]}, {"test_system": "HCT-116 colon", "test": "NCI-60 one-dose screen, 48 h (100 = growth as untreated, 0 = no growth, -100 = all killed)", "details": "10 µM", "values": [{"smiles": "CCCCCCCCCCCCCCCCCN", "growth": "102% (inactive)"}, {"smiles": "BrC/C=C/C[P+](c1ccccc1)(c1ccccc1)c1ccccc1", "growth": "14.8% (inactive)"}, {"smiles": "O=c1[nH]cc(F)c(=O)[nH]1", "growth": "33.9% (inactive) and 46.9% (inactive)"}, {"smiles": "CSc1ccc2c(c1)C(N1CCN(C)CC1)Cc1ccccc1S2", "note": "(stereo not given)", "growth": "29.3% (inactive)"}, {"smiles": "S=c1[nH]nc(Cc2ccccc2)c(=S)[nH]1", "growth": "100% (inactive)"}, {"smiles": "COc1cc(C(C)(C)C)cc(OC)c1C(O)(c1c(OC)cc(C(C)(C)C)cc1OC)c1c(OC)cc(C(C)(C)C)cc1OC", "growth": "-100% (active)"}, {"smiles": "Cc1c2oc3c(C)ccc(C(=O)N[C@@H]4C(=O)N[C@H](C(C)C)C(=O)N5CCC[C@H]5C(=O)N(C)CC(=O)N(C)[C@@H](C(C)C)C(=O)O[C@H]4C)c3nc-2c(C(=O)N[C@@H]2C(=O)N[C@H](C(C)C)C(=O)N3CCC[C@H]3C(=O)N(C)CC(=O)N(C)[C@@H](C(C)C)C(=O)O[C@H]2C)c(N)c1=O", "note": "(I: [aThr][dV]P[Sar][NMeV] / II: [aThr][dV]P[Sar][NMeV]; ester I:1-I:C, II:1-II:C; linker I:N-II:N via Actinocin(9to1))", "growth": "-29.5% (active)"}, {"smiles": "CN(C)CCC(=O)c1c[nH]c2ccccc12", "growth": "103% (inactive)"}, {"smiles": "Cc1cc(NCCCN(C)C)c2ccc3c(ccc4c(NCCCN(C)C)cc(C)nc43)c2n1", "growth": "-15.4% (active)"}, {"smiles": "CN1CCN(c2ccc3nc(-c4ccc5nc(-c6ccc(O)cc6)[nH]c5c4)[nH]c3c2)CC1", "growth": "48.3% (inactive)"}, {"smiles": "Nc1ccc2cc(Br)c3ccccc3c2c1", "growth": "71.1% (inactive)"}, {"smiles": "O=C(/C(=C/c1ccccc1)CBr)c1ccccc1", "growth": "35.8% (inactive)"}, {"smiles": "N#C/C(=C1C=C/C(=N\\O)C(Cl)=C\\1)c1ccccc1", "growth": "5.69% (active)"}, {"smiles": "Cc1cnc(/C=N\\NC(N)=S)c2cccc(N)c12", "growth": "17.4% (inactive)"}]}, {"test_system": "HCC-2998 colon", "test": "NCI-60 one-dose screen, 48 h (100 = growth as untreated, 0 = no growth, -100 = all killed)", "details": "10 µM", "values": [{"smiles": "CCCCCCCCCCCCCCCCCN", "growth": "126% (inactive)"}, {"smiles": "BrC/C=C/C[P+](c1ccccc1)(c1ccccc1)c1ccccc1", "growth": "71.9% (inactive)"}, {"smiles": "O=c1[nH]cc(F)c(=O)[nH]1", "growth": "18.9% (inactive)"}, {"smiles": "CSc1ccc2c(c1)C(N1CCN(C)CC1)Cc1ccccc1S2", "note": "(stereo not given)", "growth": "-39.2% (active)"}, {"smiles": "S=c1[nH]nc(Cc2ccccc2)c(=S)[nH]1", "growth": "103% (inactive)"}, {"smiles": "COc1cc(C(C)(C)C)cc(OC)c1C(O)(c1c(OC)cc(C(C)(C)C)cc1OC)c1c(OC)cc(C(C)(C)C)cc1OC", "growth": "-91.9% (active)"}, {"smiles": "CN(C)CCC(=O)c1c[nH]c2ccccc12", "growth": "115% (inactive)"}, {"smiles": "Cc1cc(NCCCN(C)C)c2ccc3c(ccc4c(NCCCN(C)C)cc(C)nc43)c2n1", "growth": "-66.1% (active)"}, {"smiles": "Nc1ccc2cc(Br)c3ccccc3c2c1", "growth": "47.7% (inactive)"}, {"smiles": "O=C(/C(=C/c1ccccc1)CBr)c1ccccc1", "growth": "108% (inactive)"}, {"smiles": "N#C/C(=C1C=C/C(=N\\O)C(Cl)=C\\1)c1ccccc1", "growth": "89.7% (inactive)"}, {"smiles": "Cc1cnc(/C=N\\NC(N)=S)c2cccc(N)c12", "growth": "-39.3% (active)"}]}]}
